The source made the active and inactive calls. How the source made its calls: active means hit-call score of the fitted dose curve at least 0.9, where 1 is the maximum; inactive means score below 0.9.
Experiments:
Conditions in all cases: mRNA level, 48 h; actives raise or lower the signal
[1] = read-out: Lipase C (LIPC), LIPC (gene 3990); assay: LTEA_HepaRG_LIPC: Life Technologies and Expression Analysis (LTEA) Assay for Lipase C (LIPC) using HepaRG (AID 2283514)
Outline: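 HepaRG, 48 h exposure, 8-pt half-log series from 100 uM in 0.5% DMSO, duplicates. Readout: LIPC mRNA by Fluidigm qRT-PCR, housekeeping-normalized (ACTB/GAPDH/POLR2A). Gain or loss fitted bidirectionally against DMSO baseline.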

[2] = read-out: Lipoprotein lipase (LPL), LPL (gene 4023); assay: LTEA_HepaRG_LPL: Life Technologies and Expression Analysis (LTEA) Assay for Lipoprotein lipase (LPL) using HepaRG (AID 2283515)
Outline: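 HepaRG, 48 h exposure, 8-pt half-log dilutions from 100 uM, 0.5% DMSO vehicle, duplicates; qRT-PCR (Fluidigm array) of LPL mRNA vs housekeeping genes; bidirectional curve fit relative to DMSO baseline.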

[3] = read-out: MicroRNA 122 (MIR122), gene 406906; assay: LTEA_HepaRG_MIR122: Life Technologies and Expression Analysis (LTEA) Assay for MicroRNA 122 (MIR122) using HepaRG (AID 2283516); further: the transcript read is the microRNA miR-122
Outline: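 qRT-PCR read-out (TaqMan, Fluidigm array), normalized to three housekeeping genes; HepaRG cells dosed 48 h at 8 concentrations up to 100 uM in 0.5% DMSO, duplicate; gain or loss fitted against DMSO baseline.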

[4] = read-out: matrix metalloproteinase-10 (MMP10), MMP10 (gene 4319); assay: LTEA_HepaRG_MMP10: Life Technologies and Expression Analysis (LTEA) Assay for matrix metalloproteinase-10 (MMP10) using HepaRG (AID 2283517)
Outline: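 Transcript levels come from Fluidigm qRT-PCR normalized to three housekeeping genes, with curves fitted bidirectionally against 0.5% DMSO. Human HepaRG cells were dosed for 48 hours at concentrations up to 100 uM.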

MYC, MYC (gene 4609) = assay: LTEA_HepaRG_MYC: Life Technologies and Expression Analysis (LTEA) Assay for MYC using HepaRG (AID 2283518)
Outline: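 Differentiated HepaRG cells exposed 48 h in serum-free induction medium to 8 concentrations (top 100 uM, half-log steps; 0.5% DMSO), duplicate. MYC mRNA measured by Fluidigm qRT-PCR, normalized to ACTB, GAPDH, POLR2A; bidirectional fit versus DMSO.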

[5] = read-out: matrix metalloproteinase-3 (MMP3), MMP3 (gene 4314); assay: LTEA_HepaRG_MMP3: Life Technologies and Expression Analysis (LTEA) Assay for matrix metalloproteinase-3 (MMP3) using HepaRG (AID 2283519)
Outline: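 qRT-PCR read-out of MMP3 mRNA (normalised to three housekeeping genes) in HepaRG liver cells after 48 h chemical exposure; 8-point half-log series, top 100 uM, 0.5% DMSO vehicle. Bidirectional curve fitting against DMSO baseline.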

[6] = read-out: Paternally Expressed 10 (PEG10), PEG10 (gene 23089); assay: LTEA_HepaRG_PEG10: Life Technologies and Expression Analysis (LTEA) Assay for Paternally Expressed 10 (PEG10) using HepaRG (AID 2283520)
Outline: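 qRT-PCR read-out: PEG10 mRNA normalised to three housekeeping genes, fitted bidirectionally against 0.5% DMSO vehicle. HepaRG cells received test chemicals for 48 h in serum-free induction medium, 8 points, top 100 uM, half-log steps.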

[7] = read-out: Nuclear factor NF-kappa-B p105 subunit (Homo sapiens) (UniProt P19838); assay: LTEA_HepaRG_NFKB1: Life Technologies and Expression Analysis (LTEA) Assay for Nuclear Factor Kappa B Subunit 1 (NFKB1) using HepaRG (AID 2283521);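 further: TaqMan qRT-PCR transcript normalised to ACTB GAPDH and POLR2A housekeeping genes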
Outline: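 Differentiated human HepaRG cells were exposed for 48 h in serum-free induction medium to eight concentrations (top 100 uM, half-log steps, 0.5% DMSO), in duplicate. NFKB1 mRNA was measured by TaqMan qRT-PCR, normalized to ACTB/GAPDH/POLR2A, and fitted bidirectionally against DMSO.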

[8] = read-out: Protein phosphatase 2A (PPP2R4), PTPA (gene 5524); assay: LTEA_HepaRG_PPP2R4: Life Technologies and Expression Analysis (LTEA) Assay for Protein phosphatase 2A (PPP2R4) using HepaRG (AID 2283522)
Outline: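 HepaRG, 48 h exposure, 8-pt half-log series from 100 uM, 0.5% DMSO vehicle, duplicates. Readout: PPP2R4 mRNA, Fluidigm qRT-PCR, housekeeping-normalized. Bidirectional curve fit vs DMSO baseline.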

[9] = read-out: Phosphatase and tensin (PTEN), PTEN (gene 5728); assay: LTEA_HepaRG_PTEN: Life Technologies and Expression Analysis (LTEA) Assay for Phosphatase and tensin (PTEN) using HepaRG (AID 2283523)
Outline: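 HepaRG, 48 h exposure, 8-pt half-log series from 100 uM top, 0.5% DMSO vehicle, duplicates. Readout: Fluidigm qRT-PCR of PTEN transcript; housekeeping normalization (ACTB, GAPDH, POLR2A). Gain or loss fitted relative to DMSO baseline.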

[10] = read-out: solute carrier (SLC22A1), SLC22A1 (gene 6580); assay: LTEA_HepaRG_SLC22A1: Life Technologies and Expression Analysis (LTEA) Assay for solute carrier (SLC22A1) using HepaRG (AID 2283524)
Outline: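 qRT-PCR readout (TaqMan, Fluidigm arrays) of SLC22A1 transcript, normalized to three housekeeping genes; bidirectional curve fit relative to 0.5% DMSO vehicle. Differentiated human HepaRG cells, 48 h chemical exposure, top concentration 100 uM, half-log steps, eight points.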

[11] = read-out: Pyruvate Dehydrogenase Kinase 4 (PDK4), PDK4 (gene 5166); assay: LTEA_HepaRG_PDK4: Life Technologies and Expression Analysis (LTEA) Assay for Pyruvate Dehydrogenase Kinase 4 (PDK4) using HepaRG (AID 2283525)
Outline: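 HepaRG (human liver line), 48 h chemical exposure, 8-pt half-log CRC top 100 uM, 0.5% DMSO vehicle, duplicates. Readout: TaqMan qRT-PCR of PDK4 mRNA, housekeeping-normalized; gain/loss fit relative to DMSO baseline.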

[12] = read-out: NAD(P)H dehydrogenase [quinone] 1 (NQO1), NQO1 (gene 1728); assay: LTEA_HepaRG_NQO1: Life Technologies and Expression Analysis (LTEA) Assay for NAD(P)H dehydrogenase [quinone] 1 (NQO1) using HepaRG (AID 2283526)
Outline: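 qRT-PCR read-out (Fluidigm TaqMan), normalized to three housekeeping genes, after 48 h chemical exposure of HepaRG cells. Concentrations: eight points, top 100 uM, half-log steps, 0.5% DMSO vehicle. Gain or loss of signal fitted relative to DMSO.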

[13] = read-out: succinate dehydrogenase complex iron sulfur subunit B (SDHB), SDHB (gene 6390); assay: LTEA_HepaRG_SDHB: Life Technologies and Expression Analysis (LTEA) Assay for succinate dehydrogenase complex iron sulfur subunit B (SDHB) using HepaRG (AID 2283528)
Outline: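 HepaRG, 48 h exposure, 8-pt half-log series from 100 uM in 0.5% DMSO, duplicates. Readout: SDHB mRNA by Fluidigm qRT-PCR vs housekeeping genes; bidirectional fit relative to DMSO.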

[14] = read-out: Signal transducer and activator of transcription 3 (Homo sapiens) (UniProt P40763); assay: LTEA_HepaRG_STAT3: Life Technologies and Expression Analysis (LTEA) Assay for Signal transducer and activator of transcription (STAT3) using HepaRG (AID 2283529)
Outline: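 HepaRG, 48 h exposure, 8-pt half-log series (top 100 uM), 0.5% DMSO vehicle, duplicates. Readout: STAT3 transcript by Fluidigm qRT-PCR, housekeeping-normalized; bidirectional fit vs DMSO baseline.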

[15] = read-out: solute carrier (SLCO1B1), SLCO1B1 (gene 10599); assay: LTEA_HepaRG_SLCO1B1: Life Technologies and Expression Analysis (LTEA) Assay for solute carrier (SLCO1B1) using HepaRG (AID 2283530)
Outline: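 Differentiated human HepaRG cells were exposed for 48 h in serum-free induction medium to eight half-log concentrations, top 100 uM, in 0.5% DMSO. SLCO1B1 mRNA was measured by qRT-PCR, normalized to ACTB, GAPDH and POLR2A, and fitted bidirectionally against DMSO.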

[16] = read-out: sulfotransferase 2A1 (SULT2A1), SULT2A1 (gene 6822); assay: LTEA_HepaRG_SULT2A1: Life Technologies and Expression Analysis (LTEA) Assay for sulfotransferase 2A1 (SULT2A1) using HepaRG (AID 2283531)
Outline: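 HepaRG human liver cells, 48 h exposure in serum-free induction medium to 8 half-log concentrations topping at 100 µM (0.5% DMSO), duplicate wells. SULT2A1 mRNA measured by TaqMan qRT-PCR, normalized to ACTB/GAPDH/POLR2A; bidirectional fit against DMSO.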

[17] = read-out: Transforming Growth Factor (TGFA), TGFA (gene 7039); assay: LTEA_HepaRG_TGFA: Life Technologies and Expression Analysis (LTEA) Assay for Transforming Growth Factor (TGFA) using HepaRG (AID 2283532)
Outline: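 qRT-PCR read-out of TGFA transcript, normalized to three housekeeping genes, fitted bidirectionally against 0.5% DMSO baseline. Human HepaRG cultures received chemicals for 48 h at eight half-log concentrations, top 100 uM.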

[18] = read-out: Transforming Growth Factor (TGFB1), TGFB1 (gene 7040); assay: LTEA_HepaRG_TGFB1: Life Technologies and Expression Analysis (LTEA) Assay for Transforming Growth Factor (TGFB1) Transporter using HepaRG (AID 2283533)
Outline: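 Differentiated HepaRG cells exposed 48 hr in serum-free induction medium to eight half-log concentrations up to 100 uM (0.5% DMSO), duplicate; TGFB1 mRNA by TaqMan qRT-PCR normalised to ACTB, GAPDH, POLR2A; bidirectional fit against DMSO.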

[19] = read-out: Nuclear factor erythroid 2-related factor 2 (Homo sapiens) (UniProt Q16236); assay: LTEA_HepaRG_NFE2L2: Life Technologies and Expression Analysis (LTEA) Assay for Nuclear factor erythroid 2-related factor 2 (NFE2L2) Transcription Factor using HepaRG (AID 2283527)
Outline: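 HepaRG, 48 h dosing, 8-pt half-log series from 100 uM in 0.5% DMSO, duplicates. Read-out: NFE2L2 mRNA by qRT-PCR (ACTB/GAPDH/POLR2A normalization). Bidirectional curve fit vs DMSO baseline.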

Measured: AC50

Sequence of Nuclear factor NF-kappa-B p105 subunit (Homo sapiens) (P19838 whole entry, looked up): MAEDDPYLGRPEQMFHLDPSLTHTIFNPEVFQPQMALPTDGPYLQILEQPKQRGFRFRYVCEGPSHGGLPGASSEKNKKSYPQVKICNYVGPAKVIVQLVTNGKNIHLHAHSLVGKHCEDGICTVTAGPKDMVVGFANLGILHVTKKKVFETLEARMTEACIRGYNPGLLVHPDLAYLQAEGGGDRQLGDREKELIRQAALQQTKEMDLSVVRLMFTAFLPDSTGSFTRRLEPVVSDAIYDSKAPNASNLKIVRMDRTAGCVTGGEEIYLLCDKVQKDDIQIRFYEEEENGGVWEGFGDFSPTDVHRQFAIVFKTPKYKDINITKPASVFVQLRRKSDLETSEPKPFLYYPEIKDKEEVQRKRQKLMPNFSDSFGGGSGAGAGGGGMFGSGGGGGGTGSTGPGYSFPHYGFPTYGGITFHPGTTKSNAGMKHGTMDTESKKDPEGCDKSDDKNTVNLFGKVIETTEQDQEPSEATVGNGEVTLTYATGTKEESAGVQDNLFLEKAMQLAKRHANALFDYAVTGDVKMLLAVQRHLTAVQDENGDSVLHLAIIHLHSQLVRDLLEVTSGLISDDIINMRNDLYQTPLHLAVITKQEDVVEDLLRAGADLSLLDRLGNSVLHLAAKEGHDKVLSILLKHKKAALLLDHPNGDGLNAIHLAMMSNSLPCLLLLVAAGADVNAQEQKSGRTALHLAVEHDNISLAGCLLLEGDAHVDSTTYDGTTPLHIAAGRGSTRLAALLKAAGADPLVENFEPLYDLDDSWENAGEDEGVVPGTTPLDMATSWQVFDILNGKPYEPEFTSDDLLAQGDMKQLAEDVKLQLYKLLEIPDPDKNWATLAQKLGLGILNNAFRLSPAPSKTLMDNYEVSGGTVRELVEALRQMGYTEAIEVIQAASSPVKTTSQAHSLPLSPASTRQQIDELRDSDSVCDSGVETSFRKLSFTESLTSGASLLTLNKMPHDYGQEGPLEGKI
Sequence of Signal transducer and activator of transcription 3 (Homo sapiens) (P40763 whole entry, looked up): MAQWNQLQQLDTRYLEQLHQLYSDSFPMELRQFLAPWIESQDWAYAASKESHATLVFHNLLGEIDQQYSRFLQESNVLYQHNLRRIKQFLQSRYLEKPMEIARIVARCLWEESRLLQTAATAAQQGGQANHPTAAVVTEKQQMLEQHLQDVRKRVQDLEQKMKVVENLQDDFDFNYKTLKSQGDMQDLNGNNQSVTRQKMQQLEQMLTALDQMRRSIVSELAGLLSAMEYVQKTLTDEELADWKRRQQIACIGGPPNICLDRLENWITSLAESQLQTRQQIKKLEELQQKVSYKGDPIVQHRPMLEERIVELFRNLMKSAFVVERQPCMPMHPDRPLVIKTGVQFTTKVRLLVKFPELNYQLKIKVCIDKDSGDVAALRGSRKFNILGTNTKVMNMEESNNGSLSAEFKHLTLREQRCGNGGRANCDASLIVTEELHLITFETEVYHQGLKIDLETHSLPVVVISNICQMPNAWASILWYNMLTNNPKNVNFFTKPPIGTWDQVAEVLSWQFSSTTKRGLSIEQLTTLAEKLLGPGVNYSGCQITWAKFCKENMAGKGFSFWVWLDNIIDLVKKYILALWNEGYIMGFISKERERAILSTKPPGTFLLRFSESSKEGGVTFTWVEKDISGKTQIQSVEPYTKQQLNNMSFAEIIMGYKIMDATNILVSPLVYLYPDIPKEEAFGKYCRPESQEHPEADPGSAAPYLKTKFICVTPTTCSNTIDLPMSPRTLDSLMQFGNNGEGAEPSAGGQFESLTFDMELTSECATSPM
Sequence of Nuclear factor erythroid 2-related factor 2 (Homo sapiens) (Q16236 whole entry, looked up): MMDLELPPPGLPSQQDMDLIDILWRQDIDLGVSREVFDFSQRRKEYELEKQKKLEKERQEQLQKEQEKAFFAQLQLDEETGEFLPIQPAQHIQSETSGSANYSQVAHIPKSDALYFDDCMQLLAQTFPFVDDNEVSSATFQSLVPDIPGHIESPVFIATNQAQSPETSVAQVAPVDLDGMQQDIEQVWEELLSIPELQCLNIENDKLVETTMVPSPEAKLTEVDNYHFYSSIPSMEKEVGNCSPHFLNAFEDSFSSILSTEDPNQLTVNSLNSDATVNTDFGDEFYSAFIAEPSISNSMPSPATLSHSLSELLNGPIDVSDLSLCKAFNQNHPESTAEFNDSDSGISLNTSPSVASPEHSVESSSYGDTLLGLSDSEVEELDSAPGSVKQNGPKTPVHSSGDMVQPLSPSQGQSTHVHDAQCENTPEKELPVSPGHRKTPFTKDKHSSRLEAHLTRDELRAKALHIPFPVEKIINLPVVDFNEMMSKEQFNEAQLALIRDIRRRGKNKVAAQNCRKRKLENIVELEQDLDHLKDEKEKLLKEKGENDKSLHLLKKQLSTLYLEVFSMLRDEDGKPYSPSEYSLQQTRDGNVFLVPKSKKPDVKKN

CCCCOCCOCCOCc1cc2c(cc1CCC)OCO2
active: [11] 17.8 µM | [15] 8.47 µM | [16] 6.8 µM
not listed: [19]
inactive: all other assays above

COCCO
not listed: [7] | [8] | [19]
inactive: all other assays above

CCCCOC(=O)C(C)Oc1ccc(Oc2ccc(C(F)(F)F)cn2)cc1 (stereo unspecified)
not listed: [8] | [19]
inactive: all other assays above

CCOC(=O)C(C)Oc1ccc(Oc2nc3ccc(Cl)cc3o2)cc1 (stereo unspecified)
active: [10] 9.92 µM
inactive: all other assays above

c1ccc2[nH]c(-c3cscn3)nc2c1
active: MYC, MYC (gene 4609) 40 µM | [11] 15.8 µM | [19] 50 µM
not listed: [6] | [8] | [18]
inactive: all other assays above

C#CCOC(=O)[C@@H](C)Oc1ccc(Oc2ncc(Cl)cc2F)cc1
active: [11] 50 µM
not listed: [7] | [8] | [19]
inactive: all other assays above

CCC(C)OC(=O)N1CCCCC1CCO (stereo unspecified)
not listed: [6] | [8]
inactive: all other assays above

Reference: PubChem BioAssay (EPA / NIEHS)
